Experimental data reported in PubChem BioAssay (NCATS).
Several values for one entry are separate records, joined by “and”; a condition that tells them apart may be missing. Equal values may be shown once. Results filed as inconclusive are left out. Some structures have more than one record in an assay (separate samples or runs), and their calls can disagree. For some of these results: Results with a measured potency or affinity are listed apart. Activity calls are given as the source filed them. For most assays here, the call rests on the fitted dose curve; in most records, active means well fitted curve in the direction sought with a large enough effect; inconclusive means small, poorly fitted or top-dose-only effect, or another doubt; inactive means no such curve, though single readings can be large; an effect the other way counts as inactive or inconclusive.

Columns and labels:
[1] = qHTS assay for small molecule agonists of the antioxidant response element (ARE) signaling pathway measured by Nrf2-dependant transcriptional activity (AID 720636; active means well fitted curve in the direction sought with a large enough effect in the repeat runs; an effect the other way counts as inactive or inconclusive; further: potency means the concentration at half of the fitted maximal effect)
Summary of the method: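 Reporter gene assay, HepG2 ARE-luc: 16 hr compound, 37 C, 5% CO2; read-out luciferase luminescence.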

[2] = qHTS assay for small molecule antagonists of the retinoid-related orphan receptor gamma (ROR-gamma) signaling pathway - cell viability counter screen (AID 720652; active means well fitted curve in the direction sought with a large enough effect in the repeat runs; an effect the other way counts as inactive or inconclusive;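 further: CHO reporter cells with doxycycline-induced ROR-gamma expression; series mostly up to about 92 µM; compound exposure lasted 16 hr before ATP read; on the % scale 0 is the no-effect control and ±100 the full control effect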)
Summary of the method: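 Cytotoxicity is quantified via intracellular ATP (CellTiter-Glo luminescence) in doxycycline-induced CHO ROR response element-luciferase reporter cells treated with compound for 16 hr at 37 C, 5% CO2.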

[3] = qHTS assay for small molecule agonists of the antioxidant response element (ARE) signaling pathway measured by Nrf2-dependant transcriptional activity - cell viability counter screen (AID 720653; active means well fitted curve in the direction sought with a large enough effect in the repeat runs; an effect the other way counts as inactive or inconclusive; further: potency means the concentration at half of the fitted maximal effect; on max response: on the % scale 0 is the no-effect control and ±100 the full control effect); details: ARE-bla HepG2 viability, CellTiter-Glo ATP luminescence, 16 h; max response: stronger effect = lower value
Summary of the method: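 ARE-bla HepG2 cells treated with compounds for 16 h at 37C; this counter screen measures viability as intracellular ATP by CellTiter-Glo luminescence after 30 min at room temperature.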

[4] = qHTS assay for cell viability of HEK293 cells (AID 743288); details: ATP luminescence (CellTiter-Glo), 18 h; max response: stronger effect = lower value; further: nearly all actives have a fitted effect of over 50% in size; further: potency means the concentration at half of the fitted maximal effect; on max response: on the % scale 0 is the no-effect control and ±100 the full control effect
Summary of the method: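 The Tox21 protocol used parental HEK293 cells treated for 18 h at 37 C with compounds delivered by pintool; ATP-coupled luminescence after 30 min at room temperature gave viability.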

[5] = qHTS assay for cell viability of the p53RE-bla HCT-116 cell line (AID 743292); further: nearly all actives have a fitted effect of over 55% in size; further: potency means the concentration at half of the fitted maximal effect
Summary of the method: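 Readout: CellTiter-Glo luminescence after 30 min RT. Treatment: compounds in DMSO, 16 h, 37 C. Cells: CellSensor p53RE-bla HCT-116, 4,000/well, preincubated 5 h.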

[6] = Ebola virus entry assay, green fluorescence channel
[7] = qHTS Assay for Identifying Gametocytocidal Compounds (AID 743244); further: potency means the concentration at half of the fitted maximal effect;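 on max response: on the % scale 0 is the no-effect control and ±100 the full control effect; actives lower the fluorescent signal which means gametocytes are killed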; details: P. falciparum 3D7 stage III-V gametocytes, alamarBlue, 72 h; max response: stronger effect = lower value
Summary of the method: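 In this qHTS viability screen, late-stage 3D7 gametocytes are incubated with compound for 72 h, then with alamarBlue for 24 h; reduced resorufin fluorescence marks killing.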

[8] = qHTS for compounds that reverse cellular toxicity of Amyloid beta (A-beta) peptide in yeast: LOPAC Validation Assay (AID 720559);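 further: plate controls were DMSO for no effect and equimolar ferric chloride plus clioquinol rescue for full effect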
Summary of the method: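 Activity is expressed relative to DMSO and an equimolar ferric chloride/clioquinol mix. Compounds were pinned into medium with A-beta-expressing yeast, grown 48 hr at 30 C, then read by absorbance at 600 nm.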

[9] = qHTS for Activators of Parkin Expression: LOPAC Validation Assay (FLuc Reporter) (AID 720573;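 further: 0% = DMSO and 100% = positive control compounds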)
Summary of the method: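 A neuronal cell line harbouring FLuc and NLuc reporters behind the Parkin promoter was exposed to compounds for 24 h. Firefly luciferase signal, measured after 10 min with detection reagent, was scaled to DMSO and positive-control wells.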

[10] = target: T1, Hexokinase-4 (Homo sapiens) + Glucokinase regulatory protein (Homo sapiens) (UniProt P35557+Q14397); test: qHTS assay for inhibitors of recombinant human GCK-GKRP interaction: Diaphorase-coupled assay (AID 743205)
T1 sequence (P35557 whole entry, looked up): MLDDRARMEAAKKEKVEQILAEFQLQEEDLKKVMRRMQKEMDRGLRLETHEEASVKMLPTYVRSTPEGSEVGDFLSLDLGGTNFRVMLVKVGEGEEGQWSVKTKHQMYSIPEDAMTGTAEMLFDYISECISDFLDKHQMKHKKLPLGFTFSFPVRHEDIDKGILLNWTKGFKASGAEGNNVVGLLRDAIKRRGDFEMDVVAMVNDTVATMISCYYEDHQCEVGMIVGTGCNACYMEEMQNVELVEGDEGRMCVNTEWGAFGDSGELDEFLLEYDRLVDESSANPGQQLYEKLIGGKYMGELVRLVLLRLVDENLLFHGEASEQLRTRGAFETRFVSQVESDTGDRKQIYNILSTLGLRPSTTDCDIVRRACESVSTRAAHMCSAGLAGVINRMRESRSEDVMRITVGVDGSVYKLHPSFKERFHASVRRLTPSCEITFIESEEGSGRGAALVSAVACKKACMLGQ
T1 sequence (Q14397 whole entry, looked up): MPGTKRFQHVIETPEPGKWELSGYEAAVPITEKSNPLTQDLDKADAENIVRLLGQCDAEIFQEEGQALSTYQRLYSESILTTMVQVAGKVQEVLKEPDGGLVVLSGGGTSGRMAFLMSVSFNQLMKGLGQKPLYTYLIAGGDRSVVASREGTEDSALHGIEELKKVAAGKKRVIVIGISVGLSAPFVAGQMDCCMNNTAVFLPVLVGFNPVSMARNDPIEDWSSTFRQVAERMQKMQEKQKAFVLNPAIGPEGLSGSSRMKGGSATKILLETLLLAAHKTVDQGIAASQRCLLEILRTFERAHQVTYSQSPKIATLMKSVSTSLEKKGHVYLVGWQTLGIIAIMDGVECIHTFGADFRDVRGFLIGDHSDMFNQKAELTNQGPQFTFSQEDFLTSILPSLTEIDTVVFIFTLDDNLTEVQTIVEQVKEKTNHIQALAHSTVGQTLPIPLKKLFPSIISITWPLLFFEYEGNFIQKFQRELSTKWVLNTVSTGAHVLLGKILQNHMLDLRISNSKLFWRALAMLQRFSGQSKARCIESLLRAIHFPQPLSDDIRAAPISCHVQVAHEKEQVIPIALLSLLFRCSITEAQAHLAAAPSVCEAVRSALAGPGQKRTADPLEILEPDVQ
Summary of the method: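 Inhibitors of the GCK–GKRP complex relieve GKRP suppression of GCK, detected through a G6PDH–diaphorase cascade reducing resazurin. Human GST-GCK and FLAG-GKRP are used at 10 nM with 5 mM glucose and 0.4 mM ATP.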

[11] = target: T1, Hexokinase-4 (Homo sapiens) + Glucokinase regulatory protein (Homo sapiens); test: qHTS assay for inhibitors of recombinant human GCK-GKRP interaction: ADP-Glo assay (AID 743206);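 further: plate controls were DMSO plus enzyme for no effect and no enzyme for full effect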
Summary of the method: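 GST-GCK and FLAG-GKRP (15 nM each in the dispensed mix, with 2 uM S6P) react with 0.4 mM ATP and 5 mM glucose (final) in Hepes pH 7.6 for 60 min at room temperature. ADP is measured by ADP-Glo luminescence.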

[12] = target: T1, Hexokinase-4 (Homo sapiens) + Glucokinase regulatory protein (Homo sapiens); test: qHTS assay for inhibitors of recombinant human GCK-GKRP interaction: HTRF assay (AID 743207);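 further: 0% = DMSO with GCK present and -100% = DMSO wells lacking GCK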
Summary of the method: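 Steps: dispense GCK–GKRP complex (5 nM each, GST- and FLAG-tagged) with 2 uM S6P; pin in compounds; add XL665/Eu-cryptate-labelled antibodies; incubate 60 min at room temperature; read time-resolved FRET at 665 and 615 nm.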
Wherever efficacy is given: 0% is about no effect.

Oc1ccccc1-c1ccccc1
inactive: Potency [1] | Potency [2] | max response [3] -12.4% and -2.58% and -3.94% | max response [4] -4.38% and -13.9% and 2.52% | efficacy [6] 11.7%
inactive and 708 µM (active): Potency [5]
active: Potency [3] 251 µM | Potency [4] 891 µM

Clc1ccc(COC(Cn2ccnc2)c2ccc(Cl)cc2Cl)cc1 (stereo not drawn)
active: Potency [7] 10 µM
inactive: Potency [1] | max response [3] -7.45% | max response [4] -21% | efficacy [6] -214%

CCCC1CCCCN1 (stereo not drawn)
inactive: max response [7] -2.88% | efficacy [6] -19.4%

NC(=Nc1ccccc1)Nc1ccccc1
inactive: max response [3] 3.18% | efficacy [6] -28.5%

c1ccc2c(c1)Nc1ccccc1S2
active: Potency [7] 22.4 µM and 28.2 µM
inactive: Potency [1] | Potency [2] | max response [3] -25.7% and -9.49% | max response [4] -11.4% and -9% | Potency [5] | efficacy [6] 4%

O=C(NC(O)C(Cl)(Cl)Cl)NC(O)C(Cl)(Cl)Cl (stereo not drawn)
inactive: max response [7] -4.63% | efficacy [6] 18%

O=C1NCN(c2ccccc2)C12CCN(CC1COc3ccccc3O1)CC2 (stereo not drawn)
inactive: outcome [8] | outcome [9] | outcome [10] | outcome [11] | outcome [12] | max response [7] -1.23% and 22.3% | efficacy [6] -42.1%

c1ccc2c(c1)OCC(C1=NCCN1)O2 (stereo not drawn)
active: Potency [7] 6.31 µM and 3.55 µM
inactive: outcome [8] | outcome [9] | outcome [10] | outcome [11] | outcome [12] | efficacy [6] 12.1%

CCN(CC)C(=O)N[C@@H]1C=C2c3cccc4[nH]cc(c34)C[C@@H]2N(C)C1
inactive: efficacy [6] 16%
active: Potency [7] 20 µM

C[C@H]1O[C@@H](O[C@H]2[C@@H](O)C[C@H](O[C@H]3[C@@H](O)C[C@H](O[C@H]4CC[C@@]5(C)[C@H](CC[C@@H]6[C@@H]5CC[C@]5(C)[C@@H](C7=CC(=O)OC7)CC[C@]65O)C4)O[C@@H]3C)O[C@@H]2C)C[C@H](O)[C@@H]1O
inactive: Potency [1] | max response [7] -3.93% | efficacy [6] -46.6%
active: Potency [4] 0.0562 µM

Oc1cccc2cccnc12
active: Potency [1] 42.2 µM | Potency [7] 11.2 µM and 25.1 µM
inactive: Potency [2] | max response [3] -16.3% | max response [4] -19.7% | Potency [5] | efficacy [6] -17.8%

CCCN1CCC[C@@H]2Cc3nc(N)ncc3C[C@H]21
inactive: outcome [8] | outcome [9] | outcome [10] | outcome [11] | outcome [12] | max response [7] 3.72% and 1.86% | efficacy [6] 40.4%

COc1ccccc1N1CCNCC1
inactive: outcome [8] | outcome [9] | outcome [10] | outcome [11] | outcome [12] | max response [7] 13.1% and 8.67% | efficacy [6] 33.5%

O=c1oc2ccccc2c(O)c1C(CC(O)c1ccc(-c2ccc(Br)cc2)cc1)c1ccccc1 (stereo not drawn)
inactive: Potency [1] | max response [3] -8.71% | max response [7] -15.4% | max response [4] -5.59% | efficacy [6] 92.1%
active: Potency [5] 31.6 µM
